HDAC3 inhib: human HDAC3 inhibition. O15379. recombinant HDAC3, fluorogenic peptide/trypsin coupled, fluorescence. inhibition, % at 8.3 µM. 320,000 compounds, 0.15% hits; in the data active = inhibition above about 26%, passing the limit was not always enough; inconclusive = no clear call, values can overlap the other calls
IDE cell inh: cellular human IDE inhibition | P14735 | HEK cells, FAbetaB cleavage, fluorescence polarization | inhibition, % at 5.59 µM | 320,000 compounds, 0.41% hits | AID 434962;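 active = percent inhibition above the average of all tested compounds plus 3 SD, set per screening campaign, cut at about 16% in these data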;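 also: IDE supplied by intact live HEK cells; FP after avidin binding of uncleaved biotin substrate so inhibition keeps polarization high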
Target sequence (P14735 whole entry, looked up): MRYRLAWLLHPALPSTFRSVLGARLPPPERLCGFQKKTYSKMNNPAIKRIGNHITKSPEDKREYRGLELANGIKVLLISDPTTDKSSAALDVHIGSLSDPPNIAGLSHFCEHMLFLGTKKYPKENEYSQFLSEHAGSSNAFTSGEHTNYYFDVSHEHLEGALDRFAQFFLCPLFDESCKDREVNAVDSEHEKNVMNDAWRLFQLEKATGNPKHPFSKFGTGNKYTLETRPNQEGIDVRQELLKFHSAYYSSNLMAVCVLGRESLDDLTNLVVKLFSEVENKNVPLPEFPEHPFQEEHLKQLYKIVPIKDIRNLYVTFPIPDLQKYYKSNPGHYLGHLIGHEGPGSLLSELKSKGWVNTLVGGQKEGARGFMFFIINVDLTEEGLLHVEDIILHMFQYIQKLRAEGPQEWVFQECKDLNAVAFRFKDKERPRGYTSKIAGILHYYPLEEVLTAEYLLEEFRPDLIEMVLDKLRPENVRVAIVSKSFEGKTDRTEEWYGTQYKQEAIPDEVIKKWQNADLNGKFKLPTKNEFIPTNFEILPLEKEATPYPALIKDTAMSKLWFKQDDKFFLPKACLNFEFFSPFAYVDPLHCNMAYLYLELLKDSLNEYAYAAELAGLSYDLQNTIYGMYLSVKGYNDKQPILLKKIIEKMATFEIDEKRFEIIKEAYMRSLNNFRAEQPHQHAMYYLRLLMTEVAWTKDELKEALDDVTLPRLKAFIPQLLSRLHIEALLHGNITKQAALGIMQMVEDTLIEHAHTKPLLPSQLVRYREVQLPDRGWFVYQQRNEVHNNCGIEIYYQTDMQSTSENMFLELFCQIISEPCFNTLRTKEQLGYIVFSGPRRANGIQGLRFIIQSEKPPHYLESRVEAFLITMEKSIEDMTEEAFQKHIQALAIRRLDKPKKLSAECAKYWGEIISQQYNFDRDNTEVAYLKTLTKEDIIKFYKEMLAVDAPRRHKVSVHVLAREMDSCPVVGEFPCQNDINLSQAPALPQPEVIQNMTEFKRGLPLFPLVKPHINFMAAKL
LANA-H2A inh: blocks KSHV LANA binding to histone H2A/H2B; cell-free LANA-H2A/H2B peptide, fluorescence polarization; inhibition, % (no concentration beside the values); 320,000 compounds, 0.6% hits; AID 2629; in the data active = inhibition mostly above about 10%, no sharp cut-off; inactive = mostly below about 6.7%
IDE act: activators of human insulin-degrading enzyme in cells; HEK cells, FAbeta-B cleavage, fluorescence polarization; 0% vehicle, 100% cell-free pure enzyme wells; activation, % at 5.96 µM; 340,000 compounds, 0.073% hits;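 active = activation above the mean of all tested compounds plus 3 SD, set per screening campaign, cut at about 17% in these data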
IDE cell inh cf: cellular human IDE inhibition, confirmation; shares compounds with IDE cell inh; HEK cells, FAbetaB cleavage, fluorescence polarization; inhibition, % at 5.59 µM; 1,200 compounds, 51% hits;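 active = mean inhibition across triplicate wells above the cutoff set by the earlier primary insulin-degrading enzyme screen, cut at about 16% in these data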
HEK293 tox: kills HEK cells in IDE inhibitor counter-screen; shares compounds with IDE cell inh; HEK293 cytotoxicity, ATP luminescence; inhibition, % at 5.59 µM; 1,200 compounds, 28% hits; in the data active = inhibition above about 22%
Each line names hits and unclear results; the compound was inactive in the other large screens (follow-up assays come after a bar, where shown). Most compounds without a hit are left out; they make up all but 1.1% or so of the library.

O=C1C=CC(=O)C(C2=C3C(=O)N(CCc4ccccc4)CC(=O)N3CCC2)=C1	IDE cell inh 40.1 (no result: IDE act) | IDE cell inh cf inactive | HEK293 tox 123.8
Cc1c(NC(=O)Cc2ccccc2)cccc1C(=O)NN1C(=O)c2ccccc2C1=O	none
CN(C)c1ccc(C2C=C(c3ccc(Cl)cc3OC(F)F)Nc3ncnn32)cc1 (stereo not drawn)	IDE cell inh 21.0 | IDE cell inh cf 28.3 | HEK293 tox 60.7
CC[n+]1c(/C=C/C=C/N(C(C)=O)c2ccccc2)sc2cc(OC)ccc21	HDAC3 inhib 45, IDE cell inh 40 (no result: IDE act) | IDE cell inh cf 35 | HEK293 tox 63
Cc1c(NC(=O)c2cc(-c3ccco3)on2)c(=O)n(-c2ccccc2)n1C	none
O=S(=O)(Nc1cccc(-c2nnco2)c1)c1ccc(Cl)cc1	none
C#CCCOC(=O)N1C2=NC(C(=O)OC)=C(C(=O)OC)[C@@H]3N(C)c4ccccc4[C@]23C[C@H]1CO	none
COc1ccccc1Nc1ccc(NC(=O)c2cccc([N+](=O)[O-])c2C)cc1	IDE cell inh 17 | IDE cell inh cf inactive | HEK293 tox 39
Cc1ccc2nc(/C(C#N)=C/c3ccc(O)c(O)c3)[nH]c2c1	IDE cell inh 84 | IDE cell inh cf 111 | HEK293 tox inactive
COc1ccc(OC)c2[nH]c(=O)c(CCNS(=O)(=O)c3ccc(F)cc3)cc12	none
Cc1cc[n+](C(C)C(=O)c2ccc(-c3ccccc3)cc2)cc1 (stereo not drawn)	IDE cell inh 21 | IDE cell inh cf inactive | HEK293 tox 77
CCn1c(-c2cc(-c3ccccc3OC)nc3ccccc23)n[nH]c1=S	IDE cell inh 16 | IDE cell inh cf inactive | HEK293 tox inactive
CCOC(=O)/C(=C/C=C1\Sc2ccccc2N1CC)C(C)=O	IDE cell inh 101 | IDE cell inh cf 143 | HEK293 tox inactive
O=C(N/N=C/c1c(O)ccc2ccccc12)c1ccc(CO)nc1	IDE cell inh 27 | IDE cell inh cf 39 | HEK293 tox 73
O=C(NCCN1CCOCC1)/C(=C/c1ccc(Cl)cc1)NC(=O)c1ccccc1	none
COc1ccc(CC(=O)Nc2cccc(S(=O)(=O)N3CCCCCC3)c2)cc1OC	none
COc1ccc(NC(=O)C2C3C=CC4(O3)C2C(=O)N(CCN2CCCCC2)C4C(=O)NC2CCCC(C)C2C)cc1 (stereo not drawn)	none
COC(=O)c1c(NS(=O)(=O)c2cccs2)sc2c1CCCC2	IDE cell inh 18 | IDE cell inh cf inactive | HEK293 tox inactive
COc1cc(OC)c(C2CC(=O)N3CN(c4ccccc4C)CSC3=C2C#N)cc1OC (stereo not drawn)	none (no result: IDE act)
CN1CCN(S(=O)(=O)c2cccc(C(=O)Oc3ccc(Br)cc3F)c2)CC1	none
C#CCOCCOCCOCCNc1nc(N2CCN(C(=O)CCCCCCCCCCNC(=O)[C@H](CCC(=O)O)n3cc(CCCCCN)nn3)CC2)nc(N2CCN(C(=O)CCCCCCCCCCNC(=O)[C@@H]([C@H](C)O)n3cc(C)nn3)CC2)n1	none
O=C(Nc1cccc(-n2cnnn2)c1)c1cccs1	none
COc1ccc(S(=O)(=O)N2CCCCC2)cc1NC(=O)c1ccc(OC)c(OC)c1	none (no result: HDAC3 inhib, IDE cell inh, LANA-H2A inh)
N#Cc1ccc(-c2cccnc2)nc1SCC(=O)c1ccccc1	IDE cell inh 23 | IDE cell inh cf 42 | HEK293 tox inactive
CCOc1ccc(OCCCCOc2ccccc2C(C)=O)cc1	none
O=C(COC(=O)c1cccnc1Cl)Nc1nc(-c2ccccc2)cs1	IDE cell inh 26 | IDE cell inh cf inactive | HEK293 tox inactive
CN(C)c1ccc(/C=C/C(=O)c2cccnc2)cc1	IDE cell inh 30 | IDE cell inh cf 43 | HEK293 tox inactive
COc1ccc(C2C(C(C)=O)=C(C)N=c3s/c(=C\c4cc(C)n(C)c4C)c(=O)n32)c(OC)c1 (stereo not drawn)	IDE cell inh 116.2 | IDE cell inh cf 25.9 | HEK293 tox inactive
CCCCc1ccc(S(=O)(=O)N2CCN(C(=O)c3ccco3)CC2)cc1	none
Cc1cccc(N2CCN(C(=O)C3CCC(CNS(=O)(=O)c4cccs4)CC3)CC2)c1C (stereo not drawn)	IDE cell inh 20.9 | IDE cell inh cf inactive | HEK293 tox 52.1
CN1C(=O)c2cccc3c(N(C)C)ccc(c23)C1=O	IDE cell inh 46 | IDE cell inh cf 52 | HEK293 tox inactive
CCN(CC)c1ccc(CNc2nc3ccccc3n2CCN2CCOCC2)cc1	none
CCN(CC)c1ccc(/C=N/NC(=O)c2cccc(S(=O)(=O)N3CCOCC3)c2)c(O)c1	IDE cell inh 21.6 | IDE cell inh cf 37.1 | HEK293 tox 84.7
CC(C)[C@H](NC(N)=O)C(=O)Nc1ccc(OCc2ccccc2)cc1	none
CCOC(=O)c1c(C)[nH]c(C(=O)COC(=O)CNC(=O)c2ccccc2Cl)c1C	IDE cell inh 17.5 | IDE cell inh cf inactive | HEK293 tox inactive
CCOc1ccc(S(=O)(=O)N(CC(=O)NCc2ccncc2)c2ccc(C)cc2)cc1	none
CCOC(=O)Cc1csc(NC(=O)c2sc3nc4c(C)cc(C)cc4cc3c2N)n1	none
COC(=O)c1ccc(/C(O)=C(\C#N)c2nc3ccccc3s2)cc1	none
COc1cc(/C=C2\C(=O)N(C)C(=S)N2C)ccc1O	IDE cell inh 19 | IDE cell inh cf 31 | HEK293 tox inactive
Cc1c(N2C(=O)/C(=C\c3ccc(N(C)C)cc3)N(C)C2=S)c(=O)n(-c2ccccc2)n1C	IDE cell inh 53 | IDE cell inh cf 40 | HEK293 tox inactive
CN(C)c1ccc(/C=C(/NC(=O)c2ccccc2Cl)C(=O)NCCN2CCOCC2)cc1	IDE cell inh 18 | IDE cell inh cf inactive | HEK293 tox inactive
O=C(CCNC(=O)c1ccccc1Cl)Nc1cc(C(F)(F)F)ccc1Cl	none
O=C(CSc1nc(Cc2ccccc2)nc2ccccc12)c1ccc2c(c1)OCCO2	none
CCCc1cc(C(=O)Nc2ccc(C(=O)c3ccccc3)cc2)n(C)n1	IDE cell inh 18.8 | IDE cell inh cf inactive | HEK293 tox 23.1
CCN(CC)c1ccc(C(=O)O)cc1	none
CN(C)c1ccc(/C=C/C(=O)c2ccc3c(c2)OCO3)cc1	IDE cell inh 73 (no result: LANA-H2A inh) | IDE cell inh cf 119 | HEK293 tox inactive
C/C(=N/NC(=O)CN1CCN(Cc2ccccc2Cl)CC1)c1ccncc1	IDE cell inh 24.4 | IDE cell inh cf inactive | HEK293 tox inactive
COc1ccc(Cc2nnc(NC(=O)CS(=O)(=O)Cc3ccccc3)s2)cc1	none
COc1ccc(C2=CC(c3ccc(F)cc3)n3nnnc3N2)cc1 (stereo not drawn)	none (no result: HDAC3 inhib)
CC(C)C(c1nnnn1Cc1ccc(F)cc1)N1CCSCC1 (stereo not drawn)	none
O=C1/C(=C\c2cc([N+](=O)[O-])ccc2O)SC(=S)N1Cc1ccc(Cl)cc1	IDE cell inh 39.8 | IDE cell inh cf 130.1 | HEK293 tox inactive

Source: PubChem (several laboratories)
